Measurements published in PubChem BioAssay AID485313 (National Center for Advancing Translational Sciences (NCATS), 2010).
Among all 320,000 compounds or so, about 7,600 (2.4%) were called active. About 3% were inconclusive and are not listed. The call rests on the fitted dose curve; in most records, active means well fitted activation curve with a large enough effect; inconclusive means small, poorly fitted or top-dose-only effect; inactive means no such curve, though single readings can be large or run the other way. Shown is part of a subset that was picked to be rich in actives.

Assay: qHTS Assay for NPC1 Promoter Activators; further: nearly all actives have a fitted effect of over 60% in size;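 on activation: reporter is driven by a mutant NPC1 promoter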
Conditions: Huh7 NPC1 promoter luciferase reporter, 24 h; series mostly up to 9.22 µM
Procedure, shortened: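 Huh7 cells stably carrying NPC1 promoter–luciferase, plated in Opti-MEM with 10% FBS for 2 h, were exposed to compound in DMSO for 24 h at 37 °C; luciferase reagent was added for 10 min and luminescence read.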
Potency means the concentration at half of the fitted maximal effect.

Potency, active:
c1ccc(CSc2nnc(-c3ccco3)n2Cc2ccccc2)cc1 2820 nM
CN(C)c1ccnc2sc(C(=O)c3ccccc3)c(N)c12 2510 nM
COc1ccc(NC(=O)C2COc3ccccc3O2)cc1 (centres undefined) 2820 nM
O=C(Nc1ncc([N+](=O)[O-])s1)C1COc2ccccc2O1 (centres undefined) 3550 nM
CC(C)(C)c1ccc(/C=C/C(=O)Nc2ncccn2)cc1 3980 nM
Cc1nc(-c2ccc(NC(=O)c3cccs3)cc2)cs1 355 nM
O=C(c1cc(-c2ccc(O)cc2)on1)N1CCOCC1 891 nM
COc1ccccc1-c1cc(C(=O)N2CCCCC2)no1 3550 nM
COc1ccc(OCc2cc(C(=O)N3CCCC3)no2)c2ccccc12 3160 nM
O=C(c1cc(-c2cccs2)on1)N1CCCCC1 1000 nM
C=CCc1c(C)nc2cc(-c3ccccc3)[nH]n2c1=O 1780 nM
CC1CN/C(=C\C(=O)c2ccc(Br)cc2)C(=O)N1 (centres undefined) 891 nM
O=C(Nc1ccc(C2CC2(Cl)Cl)cc1)c1cccc([N+](=O)[O-])c1 (centres undefined) 2000 nM
C=CCN1CCN(C(=O)CCCc2ccccc2)CC1 316 nM
Cn1c(=NC(=O)c2ccco2)sc2cccc(F)c21 2510 nM

Potency, inactive:
Cc1cc(NC(=O)CSc2nnnn2-c2ccc(F)cc2)no1
O=S(=O)(c1cccc(S(=O)(=O)N2CCC(n3nnc4ccccc43)CC2)c1)N1CCCCC1
CCCCN(C(=O)C(CCSC)N1C(=O)c2ccccc2C1=O)c1c(N)n(CCC)c(=O)[nH]c1=O (centres undefined)
N#CCC(=O)Nc1ccc(C(=O)OCC(=O)Nc2sc3c(c2C#N)CCCC3)cc1
Cc1cc(C)cc(-c2nnc(SCC(=O)NC3CC3)o2)c1
COc1ccc(C(=O)N/N=c2\oc3ccccc3cc2C(N)=O)cc1
O=C(/C=C/c1ccc2c(c1)OCO2)NCc1cn2cc(Cl)ccc2n1
O=C(CCNC(=O)c1ccc(Cl)cc1)NC1CCCc2ccccc21 (centres undefined)
COCCN(Cc1ccccc1)C(=O)Cc1ccc(S(=O)(=O)N2CCOCC2)s1
CN(Cc1nc2ccccc2s1)C(=O)c1ccc(F)cc1
CC(C)CC(COCc1ccc(Cl)cc1)N1CCN(C(=O)c2ccc(C(F)(F)F)cc2)CCC1=O (centres undefined)
O=C(Cc1cccs1)Nc1ccc([N+](=O)[O-])cc1
O=C(CNC(=O)c1cccs1)N/N=C/c1cccc(Br)c1
CCN(CC(=O)Nc1ccc(OC)cc1)C(=O)CSCc1ccc(C)cc1
CCc1c(C)nc2cc(-c3cccs3)[nH]n2c1=O
O=C(NCC(=O)N1CCCCCCC1)c1ccccc1Cl
CCN(CC(=O)Nc1c(F)cccc1F)C(=O)c1cnc(C)cn1
Cc1cccc(NC(=O)CN2CCN(CC(=O)NCC3(N4CCCCC4)CCCCC3)CC2)c1C
Cc1cccc(NC(=O)c2cccnc2Cl)n1
O=C(N/N=C/c1ccc([N+](=O)[O-])cc1)c1c[nH]c2ccccc12
OCCN1CCN(C(=S)c2ccc(-c3ccccc3)cc2)CC1
O=C(Nc1nnc(C2CC2)s1)c1cc(Cl)sc1Cl
C(=N\n1cnnc1)/c1cccnc1
O=C(Nc1cccc2ccccc12)c1onc2c1CCCC2
Cc1ccc(Cl)cc1NC(=O)c1ccccn1
CN(CC(=O)NCC(c1ccccc1)N1CCCC1)S(=O)(=O)c1ccc(Cl)cc1 (centres undefined)
CC(=O)c1ccc(S(=O)(=O)N2CCN(C(=O)/C=C/c3ccc4ccccc4n3)CC2)cc1
Cc1cnc(NC(=O)C2CCCC2)s1
CCN(CC)c1ccc(NC(=O)CN2C(=O)NC3(CCc4ccccc43)C2=O)cc1 (centres undefined)
NC(=O)COC(=O)/C=C/c1ccc2ccccc2n1
Cc1cc(C)cc(OCC(=O)Nc2ccc(N3CCOCC3)cc2N2CCOCC2)c1
CCOc1ccc(C(O)Cc2nc3ccccc3n2C)cc1 (centres undefined)
COC(=O)c1ccc(C)c(NC(=O)C2CC(=O)N(C3CCCC(C)C3C)C2)c1 (centres undefined)
COCCN1C(=O)C(=O)/C(=C(/O)c2ccc(S(=O)(=O)N3CCCCC3)cc2)C1c1ccc(OC)c(OC)c1 (centres undefined)
O=C(CCNC(=O)c1ccccc1)Nc1nc2ccccc2s1
Cc1ccc(C(=O)Oc2coc(CSc3nnc(NC(=O)c4cccs4)s3)cc2=O)cc1C
COc1ccc(CCC(=O)N2CCN(S(=O)(=O)c3ccc(OC)cc3)CC2)cc1
O=C(CSc1nc2ncccc2[nH]1)Nc1ccc2c(c1)OCCO2
Cc1ccc2c(c1)C1CN(C)CCC1N2S(=O)(=O)c1cccc(F)c1 (centres undefined)
O=C(Nc1cccc(NC(=O)c2ccccc2[N+](=O)[O-])c1)c1ccccc1Cl
O=C(NCCCN1CCN(c2ccc(F)cc2)CC1)Nc1ccc([N+](=O)[O-])cc1
CCOc1ccc(C(=O)NC2CCN(CC(=O)NCc3cccs3)CC2)cc1
O=C(COC(=O)c1c(Cl)cccc1Cl)Nc1cccc(S(=O)(=O)NC2=NCCCCC2)c1
CC(=O)CCC(=O)c1ccc2ccccc2c1
COc1ccc(NS(=O)(=O)c2cccc(C(=O)NCCc3ccc(S(N)(=O)=O)cc3)c2)cc1
CC(C)NC(=O)N1CCN(c2ccncc2S(=O)(=O)N2CCCCC2)CC1
O=C(NCc1ccncc1)c1cccc(NS(=O)(=O)c2ccc(F)c(F)c2)c1
Cc1ccc(NC(=O)CCNC(=O)c2ccc([N+](=O)[O-])cc2)cc1S(=O)(=O)N1CCOCC1
CCC(=O)c1cn(CCOc2ccccc2OC)c2ccccc12
CC1(C)CC(=O)C=C(c2ccc(Cl)c(C(F)(F)F)c2)C1
O=C(NCCCN1CCOCC1)c1cc(-c2cccc(O)c2)on1
Cc1ccc(OCC(=O)Nc2ccc(-c3nc4ncccc4o3)cc2)cc1
Cc1ccc(NC(=O)CN(C)C(=O)c2cccc(S(=O)(=O)N3CCCC3)c2)cc1
O=C(CCNS(=O)(=O)c1ccccc1C(F)(F)F)Nc1ccncc1
